Bioassay records as filed in PubChem BioAssay.
The sample as a whole holds a higher share of hits than the screen did.
Cycloheximide cs: counter-screen for Shiga toxin inhibitors: cycloheximide protein synthesis inhibition. cell reporter, cycloheximide protein synthesis inhibition counterscreen. max response, %. 300,000 compounds, 12% hits; in the data active = max response mostly above about 13%, no sharp cut-off; inactive = mostly below about 14%; also: read at 38.3 µM for the half of the compounds with a filed dose; 0% is about no effect
Shiga toxin inh: inhibitors of Shiga toxin in Vero cells; Vero cells, Shiga toxin protein synthesis inhibition reporter; inhibition, % at 38.7 µM; 290,000 compounds, 9.2% hits; in the data active = inhibition mostly above about 28%, no sharp cut-off; inactive = mostly below about 43%; also: 0% is about no effect
Sm TGR block: inhibitors of Schistosoma mansoni thioredoxin glutathione reductase; Q962Y6; purified TGR, DTNB reduction, TNB absorbance 405 nm; Potency, µM (highest dose often 114 µM), inactives show top-dose activity change, negative = inhibition, usual class: inhibitors; 360,000 compounds, 3% hits; AID 485364; also: potency is read from the fitted curve at half-maximal effect; % is scaled to controls: 0 for no effect and ±100 for the full control effect; nearly all actives have a fitted effect of over 60% in size
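TGR 20 nM + NADPH 100 uM (dispensed conc.), cpd preinc 15 min RT; start with NADPH (500 uM addition) then DTNB (15 mM addition). Kinetic TNB absorbance, 405 nm filter. Four-parameter Hill fit across titration.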
FBPA Giardia inh: inhibitors of Giardia lamblia fructose-1,6-bisphosphate aldolase. A8B2U2. purified Giardia FBPA. Potency, µM (titrated, usually from 59.6 µM), for the others: at the highest dose activity, negative = inhibition, usual class: inhibitors. 290,000 compounds, 0.71% hits. AID 2451; also: potency is read from the fitted curve at half-maximal effect; % is scaled to controls: 0 for no effect and ±100 for the full control effect; nearly all actives have a fitted effect of over 55% in size
Target sequence (A8B2U2 whole entry, looked up): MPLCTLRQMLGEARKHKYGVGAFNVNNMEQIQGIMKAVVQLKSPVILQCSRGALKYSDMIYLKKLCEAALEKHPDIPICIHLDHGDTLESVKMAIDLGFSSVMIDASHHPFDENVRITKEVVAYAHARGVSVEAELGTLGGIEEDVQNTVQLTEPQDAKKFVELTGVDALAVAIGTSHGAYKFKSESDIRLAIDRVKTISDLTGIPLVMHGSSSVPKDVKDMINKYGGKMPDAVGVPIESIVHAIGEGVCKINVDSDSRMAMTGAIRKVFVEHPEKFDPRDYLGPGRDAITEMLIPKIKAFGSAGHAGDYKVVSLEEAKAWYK
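40 nM FBPA preincubated 10 min at RT with compound (up to 57.5 uM final), then substrate plus GAPDH/TPI/NAD/arsenate coupling and diaphorase/resazurin added. Fluorescence read after 20 min at RT, 525/598 nm.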
LmPK inh: inhibitors of Leishmania mexicana pyruvate kinase | AID 1721 | 290,000 compounds, 0.37% hits | Potency, µM (titrated, usually from 57.5 µM), without a hit: at the highest dose activity change, negative = inhibition, actives largely listed as inhibitors | Q27686 | purified LmPK, Kinase-Glo ATP luminescence, 1 h; also: potency is read from the fitted curve at half-maximal effect; % is scaled to controls: 0 for no effect and ±100 for the full control effect
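ATP generated from ADP (0.1 mM) and PEP (0.5 mM) by 0.1 nM LmPK over 1 h at room temperature (pH 7.2 imidazole buffer) was detected by coupled luciferase luminescence. Values were normalized to uninhibited and no-enzyme wells.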
Tb PYK inh: blocks Trypanosoma brucei pyruvate kinase; 410,000 compounds, 0.12% hits; Potency, µM (series often up to 76.8 µM), without a hit: at the top dose activity, negative = inhibition, hits mostly inhibitors; Q57TT1; TbPYK enzyme, Kinase-Glo Plus ATP luminescence, 45 min; AID 624173; also: potency is read from the fitted curve at half-maximal effect; % is scaled to controls: 0 for no effect and ±100 for the full control effect; nearly all actives have a fitted effect of over 50% in size
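In this concentration-response screen, enzyme-free wells defined baseline while DMSO plates tracked drift. Each reaction combined TbPYK, substrate, compound and 130 uM ADP for 45 min at room temperature. Kinase-Glo Plus luminescence gave the signal.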
An asterisk follows results filed as active; ? = inconclusive; · = not tested or not shown; [ ] = another dose, or the depositor's remark. Unless noted, calls follow the shape of the dose curve; as a rule, active = well fitted curve in the direction sought with a large enough effect; inconclusive = small, poorly fitted or top-dose-only effect, or another doubt; inactive = no such curve, though single readings can be large; an effect the other way counts as inactive or inconclusive.

SMILES | Cycloheximide cs | Shiga toxin inh | Sm TGR block | FBPA Giardia inh | LmPK inh | Tb PYK inh
CC(C)NC(=O)CCCc1cn(C)c2ccccc12 | -3 | 1 | 8% | 2% | 2% | -1%
CC(CN(C)Cc1ccccc1)OC(=O)c1ccc2c(c1)OCCO2 (stereo not drawn) | 31* | 15 | 1% | -8% | -1% | -5%
O=C(NC1=NCCS1)C1Cc2ccccc2CN1C(=O)c1ccccc1 (stereo not drawn) | 28* | 84* | 3% | -29% | 9% | 3%
Cc1ccc(Cl)cc1N1CCN(c2nc3ccccc3c3nc(-c4cccnc4)nn23)CC1 | · | · | -3% | · | · | -5%
CCOC(=O)c1ccccc1NC(=O)c1cn(CC)c2nc(C)ccc2c1=O | 40* | 64* | 11% | 9% | 13% | 0%
OC(c1ccc(F)cc1)c1nc(-c2ccncc2)cs1 (stereo not drawn) | · | · | · | · | · | -6%
Cc1cc(C)cc(C(=O)OCC(=O)NCc2cccs2)c1 | 7 | -3 | -8% | 6% | -3% | -3%
O=C(NCCc1ccccc1)c1cccs1 | 29* | 50 | 2% | 2% | -17% | 4%
COc1ccccc1CN1CCC2(CC1)CCN(C(=O)c1csnn1)CC2 | · | · | · | -14% | · | 5%
Oc1ccccc1-c1cc(-c2ccccc2Cl)[nH]n1 | 25* | 101* | 3% | 27% | -28% | -3%
Cc1cccc(C(=O)NCC(=O)OCc2cc(=O)n3nc(C)sc3n2)c1 | · | · | 1% | · | · | 3%
CC(C)(C)C(=O)OCc1cn(-c2ccccc2)nn1 | 30* | 59* | 3% | 0% | -3% | -3%
Cc1cccc(N2C(=O)/C(=C/c3ccc(CN(CCC#N)S(C)(=O)=O)o3)C(=O)NC2=S)c1 | 2 | -12 | 8.9µM* | ? | 22% | ?
COC1=C(C(=O)O)N2C(=O)[C@@H](NC(=O)C(N)C3C=CCC=C3)[C@H]2SC1 (stereo partly drawn) | · | · | · | · | · | 4%
CCOC(=O)c1c(C)[nH]c(C)c1C(=O)COC(=O)CNC(=O)C1CCCCC1 | -2 | 33 | 27% | 4% | 9% | 4%
Cc1ccccc1NC(=O)/C(C#N)=C/c1ccc[nH]1 | 30* | 26 | -10% | 10% | 3% | -14%
O=c1c(-c2ccco2)[n+]([O-])c2ccccc2n1OCc1ccccc1F | -2 | -8 | ? | 0% | -7% | 4%
COc1cc(C2c3c(oc4ccccc4c3=O)C(=O)N2c2nnc(C(C)C)s2)cc(OC)c1OC (stereo not drawn) | · | · | -2% | · | · | 1%
COC(=O)NC(/C(C(=O)OC)=C(\C)NCc1ccccc1)c1ccco1 (stereo not drawn) | · | · | · | 0%[12.9 µM] | · | ·
O=C(Nc1cccnc1)c1cc(-c2ccccc2O)on1 | 48* | 77* | 15% | -2% | -17% | 0%
CC(C)C[C@H](NC(=O)[C@@H]1Cc2ccccc2CN1)C(=O)Nc1ccc(C(C)C)cc1 | 23* | 22 | 6% | · | 4% | -4%
N#Cc1cccc(NC(=S)Nc2ccccc2)c1 | 0 | -2 | 50µM* | -27% | 1% | -5%
O=C(COC(=O)c1ccc([N+](=O)[O-])s1)Nc1ccc(F)cc1 | · | · | 14µM* | · | · | 6%
O=C(NC1CC(=O)N(c2ccc(F)cc2)C1)c1ccco1 (stereo not drawn) | · | · | 8% | · | · | -8%
COc1ccc(C(=O)Nc2cc(C(=O)c3ccccc3)c(C)oc2=O)cc1 | 11 | 29 | 6.3µM* | -16% | 3% | -24%
SMILES | Cycloheximide cs | Shiga toxin inh | Sm TGR block | FBPA Giardia inh | LmPK inh | Tb PYK inh
O=C(NCc1ccco1)/C(=C/c1cccc(C(F)(F)F)c1)c1nc2ccccc2[nH]1 | 18* | -1 | 0% | -13% | -1% | -9%
COc1ccc(OC)c(CNC(=O)C2CCN(c3nc4ccccc4nc3C(F)(F)F)CC2)c1 | · | · | 12% | · | · | -10%
CCn1nnc2sc3c(c2c1=O)CCC(C)C3 (stereo not drawn) | 38* | 25 | 1% | 5% | 3% | 0%
COc1cccc(N2CCN(C(=O)c3cnn(-c4ccc(C)cc4C)c3C3CCN(C(=O)OC(C)(C)C)CC3)CC2)c1 | · | · | 5% | · | · | -9%
Cc1ccc(-n2c3c(cc(-c4nc(-c5ccc(Cl)cc5)cs4)c2=O)C(=O)CC(C)(C)C3)cc1 | · | · | 12% | · | · | 2%
COc1ccccc1C1CC(c2ccco2)=NN1S(C)(=O)=O (stereo not drawn) | -2 | -11 | ? | -2% | -7% | -7%
O=C(NCc1ccccc1Cl)c1cc(-c2ccccc2)n[nH]1 | · | · | 4% | · | · | -3%
Cc1ccc(-c2csc(N=C(N)N)n2)cc1 | 28* | 64* | -5% | 2% | 0% | 5%
Clc1ccc(-c2cn3c(n2)SCC3)cc1 | 38* | 162* | -4% | 0% | 8% | 2%
Cc1c(NC(=O)C(C)OC(=O)COc2ccc(C#N)cc2)c(=O)n(-c2ccccc2)n1C (stereo not drawn) | · | · | 1% | · | · | -8%
COc1cccc(C(=O)Nc2nc3nc(C)c(C)c(=O)n3[nH]2)c1 | · | · | 0% | · | · | -2%
Cc1nc2ccccc2nc1-c1ccc([N+](=O)[O-])cc1 | · | · | · | · | · | -1%
CCc1ccccc1NC(=O)Cn1nnc(-c2nc(-c3ccncc3)no2)c1N | · | · | 4% | · | · | -6%
COc1cccc(CN(C)Cc2cc(=O)oc3cc(O)c(Cl)cc23)c1 | -1 | -6 | -13% | ? | 1% | 4%
CCCOc1cccc(-c2cc(C(=O)NNC(=S)NCC)c3ccccc3n2)c1 | 25* | 87* | 7% | -13% | 6% | -5%
COc1ccc(CN=C2NN=C(c3ccccc3)CS2)cc1 | 48* | 101* | ? | -1% | 1%[11.5 µM] | -20%
O=C(NCC1CCCO1)c1ccccc1-c1nc(-c2ccccc2)no1 (stereo not drawn) | 35* | 112* | -15% | 1% | -3% | -4%
Cc1cccc(N2CCN(C(=O)c3ccc4c(c3)NC(=O)C(CSCc3cccc(F)c3)N4)CC2C)c1 (stereo not drawn) | 1 | 11 | 0% | · | 1% | -14%
COc1ccc(N2Cc3ccccc3C2)cc1Cl | 22* | 87* | 32µM* | -12% | -11% | -1%
CCOC(=O)N=Nc1c2ccccc2c2nc3no[nH]c3nc12 | 5 | 27 | 58% | 1.6µM* | -5% | 3%
